# Screens as filed in PubChem BioAssay.
# A selection: hits, their analogues and other compounds. The true share with any hit is near 7.3%.
# Luc counter: blocks Kinase-Glo luciferase, a counter-screen artifact; Q27757; 200,000 compounds, 0.28% hits; AID 1379; Kinase-Glo luciferase, ATP luminescence, 8 min; Potency, µM (top dose mostly 38.3 µM), without a hit: at the top dose activity change, negative = inhibition, usual class: inhibitors; also: % is scaled to controls: 0 for no effect and ±100 for the full control effect; nearly all actives have a fitted effect of over 60% in size
#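 Substrate mix (final 50 mM imidazole pH 7.2, 50 mM KCl, 7 mM MgCl2, 10 uM ATP, 0.01% Tween 20, 0.05% BSA) plus pin-tool compound, then Kinase-Glo detection mix; 8 min ambient, luminescence read.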
# NPC1 prom act: activates the NPC1 promoter; Huh7 NPC1 promoter luciferase reporter, 24 h; 320,000 compounds, 2.4% hits; Potency, µM (highest dose often 9.22 µM), for the others: top-dose activation, most hits filed as activators; also: % of control where 0% means no effect; nearly all actives have a fitted effect of over 60% in size
#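 NPC1 promoter–luciferase Huh7 cells; 24 h compound; luminescence.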
# ELG1 genotox: induces genotoxicity in HEK293T cells with luciferase-tagged ELG1; HEK293T ELG1-luciferase reporter, luminescence, 16 h; Potency, µM (series often up to 46 µM), without a hit: at the top dose activity change, positive = activation, most hits filed as activators; 330,000 compounds, 1.3% hits; also: % of control where 0% means no effect; nearly all actives have a fitted effect of over 60% in size
#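 Step 1: seed 2,000 HEK293T ELG1-luciferase cells per well. Step 2: add compound or DMSO, incubate 16 hr at 37 °C. Step 3: ONE-Glo, 30 min at room temperature, read luminescence.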
# FLuc counter: inhibits or activates purified firefly luciferase, miR-21 counter-screen; P08659; purified FLuc, Km substrates, luminescence inhibition; Potency, µM (top dose mostly 57.5 µM), for inactives: top-dose activity change, negative = inhibition, actives largely listed as inhibitors; 360,000 compounds, 6.9% hits; AID 588342;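 also: plate controls were vehicle for no effect and reference inhibitor for full effect; nearly all actives have a fitted effect of over 55% in size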
# Target sequence (P08659 whole entry, looked up): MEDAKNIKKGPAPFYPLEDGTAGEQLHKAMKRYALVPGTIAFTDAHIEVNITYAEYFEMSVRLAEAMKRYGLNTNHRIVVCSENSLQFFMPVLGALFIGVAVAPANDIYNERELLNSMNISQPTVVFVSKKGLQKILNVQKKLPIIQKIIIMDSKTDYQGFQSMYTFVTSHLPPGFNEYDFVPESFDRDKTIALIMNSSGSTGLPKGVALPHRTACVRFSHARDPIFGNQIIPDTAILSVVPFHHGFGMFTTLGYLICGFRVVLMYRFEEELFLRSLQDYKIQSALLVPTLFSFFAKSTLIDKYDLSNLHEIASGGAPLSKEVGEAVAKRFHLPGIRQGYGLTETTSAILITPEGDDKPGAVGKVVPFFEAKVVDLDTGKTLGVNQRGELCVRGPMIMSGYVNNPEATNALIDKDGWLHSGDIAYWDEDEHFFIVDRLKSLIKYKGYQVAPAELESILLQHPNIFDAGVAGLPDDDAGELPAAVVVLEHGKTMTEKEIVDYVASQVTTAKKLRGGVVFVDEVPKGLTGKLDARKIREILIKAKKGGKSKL
#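 Purified P. pyralis luciferase (10nM final) with 10uM D-luciferin and 10uM ATP (Km levels) in 50mM Tris acetate pH 7.5, 10mM Mg acetate, 0.01% Tween-20, 0.05% BSA; qHTS 6-point titration, ~60 µM downward; luminescence read.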
# SMN2 splice enh: increases expression of the SMN2 splice variant. HEK293 SMN2-luciferase splicing reporter, luminescence, 30-36 h. Potency, µM (titrated, usually from 46.1 µM), for inactives: at the highest dose activity change, positive = activation, actives largely listed as activators. 210,000 compounds, 2.8% hits. AID 1458; also: % of control where 0% means no effect; nearly all actives have a fitted effect of over 55% in size
#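 qHTS luciferase splicing reporter: luminescence rises when SMN2 exon 7 is included in transfected HEK293 cells. Compound exposure lasted 30-36 h at 37C, with 4.5 mM final sodium butyrate as control, followed by a ONE-Glo read.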
# Rab9 promoter act: activates the Rab9 promoter. Potency, µM (top dose mostly 9.22 µM), for the others: at the highest dose activation, negative = inhibition, most hits filed as activators. Huh7 Rab9 promoter-luciferase reporter, luminescence, 24 h. AID 485297. 320,000 compounds, 2.8% hits; also: % of control where 0% means no effect; nearly all actives have a fitted effect of over 60% in size
#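 Rab9 promoter-driven luciferase in stably transfected Huh7 cells; 1500 cells/well rested 2 h, exposed to compound in DMSO for 24 h at 37 °C, 5% CO2. Luminescence read 10 min after adding luciferase reagent at ambient temperature.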
# * = called active by the depositor; ? = inconclusive; nt = not tested or not shown; [ ] = remark or other dose. Calls follow the shape of the dose curve; as a rule, active = well fitted curve in the direction sought with a large enough effect; inconclusive = small, poorly fitted or top-dose-only effect, or another doubt; inactive = no such curve, though single readings can be large; an effect the other way counts as inactive or inconclusive. Potency is read from the fitted curve at half-maximal effect.
SMILES,Luc counter,NPC1 prom act,ELG1 genotox,FLuc counter,SMN2 splice enh,Rab9 promoter act
CCN(C(=O)c1cccs1)c1nnc(-c2ccncc2)s1,-3%,14%,?,13µM*,26%,?
COC(=O)N/N=C(\C)c1ccc(Br)cc1,14%,3%,10%,?,-34%,25%
Cn1c(=O)c(-c2cc(Br)ccc2N)nc2ccccc21,-4%,18%,?,24µM*,19%,?
O=C(O)Cc1sc(Nc2ccc(C(=O)O)cc2)nc1-c1ccccc1,nt,nt,nt,?,13%,nt
c1csc(-c2ccc(N3CCOCC3)nn2)c1,nt,0.4µM*,?,2.4µM*,nt,0.5µM*
Brc1ccccc1-c1nnc(CSc2nnc3sc4ccccc4n23)o1,-3%,14%,7%,?,0%,4µM*
O=C(NNC(=O)c1ccccc1Cl)c1csc(N2CCOCC2)n1,nt,0%,0%,?,nt,-2%
COc1cc(C=O)ccc1OCc1ccncc1,nt,-7%,1%,?,nt,1%
CCc1cccc(NC(=O)CCNS(=O)(=O)c2ccc3c(c2)CCN3C(C)=O)c1,nt,nt,nt,5%,-30%,nt
COc1ccc(NC(=O)C2CCN(S(=O)(=O)c3c(C)nn(C)c3C)CC2)cc1,nt,-1%,1%,-1%,nt,1%
Cc1nnc(SCC(=O)Nc2ccc(-c3nc4ccccc4s3)cc2)s1,-20%,0.79µM*,2.1µM*,0.27µM*,1.3µM*,0.35µM*
COc1ccccc1CNC(=O)c1ccc2c(c1)sc1nc(-c3ccc(F)cc3)cn12,nt,nt,nt,-1%,nt,nt
CCN(CC)S(=O)(=O)c1nnc(NC(=O)c2ccc(C(C)C)cc2)s1,nt,nt,nt,9.5µM*,nt,nt
O=C(Nc1ccc(Cl)cc1)c1ccco1,nt,2.8µM*,?,17µM*,nt,?
Cn1nnc(NC(=O)c2cccc(OCc3ccccc3)c2)n1,-2%,11%,-3%,-14%,?,6%
CCOc1ncccc1C(=O)OCc1ccc(Cl)cc1,3%,5%,0%,?,5%,-3%
O=C(c1cccc(-c2nnc(-c3ccccc3)o2)c1)N1CCCCCC1,-3%,?,?,17µM*,?,?
O=C(Nn1cnnc1)c1cc(-c2cccc(Br)c2)nc2ccccc12,nt,18%,?,0.85µM*,nt,24%
COc1cccc(CNC(=O)c2nn(-c3ccc(C)cc3)c(=O)c3c2c2ccccc2n3C)c1,nt,nt,nt,2%,2%,nt
CCC(=O)N1CCc2cc(CNS(=O)(=O)c3cc(Cl)ccc3OC)ccc21,nt,nt,nt,-2%,nt,nt
CN(C(=O)c1cccc(NC(=O)c2ccco2)c1)c1ccccc1,nt,2%,-3%,2%,nt,3%
COc1ccc(-c2cn(Cc3ccc(C(N)=O)cc3)c(-c3ccncc3)n2)cc1,nt,3.2µM*,?,2.4µM*,nt,2.5µM*
CN(C)/C=C/c1oc2ccc(O)cc2c1[N+](=O)[O-],-5%,26%,?,?,20%,3.2µM*
COc1cc(/C=C2/C(=O)NN(c3ccc(Cl)cc3)C2=O)cc(OC)c1O,nt,0%,0%,12µM*,nt,-2%
COc1ccccc1C(=O)OCC(=O)c1ccc(CNC(C)=O)s1,nt,nt,0%,nt,nt,nt
SMILES,Luc counter,NPC1 prom act,ELG1 genotox,FLuc counter,SMN2 splice enh,Rab9 promoter act
Cc1ccc2c(c1)c1c(c(=O)n(-c3cccc(Cl)c3)c(=O)n1C)n2C,nt,nt,nt,0%,nt,nt
CC(C)OCCCn1c(=O)c2ccccc2n2c(-c3cc(Cl)ccc3O)nnc12,nt,nt,nt,5%,nt,nt
COc1ccc2c(c1)C(=O)[C@H](OC(=O)NCCc1ccc(OC)c(OC)c1)[C@@H](c1ccc(OC)c(Br)c1)O2,-1%,nt,nt,nt,15%,nt
CN1CCN(c2ccc(-c3cc(O)c4ncccc4c3)cc2)CC1,nt,12%,nt,6µM*,nt,?
CN(C)S(=O)(=O)c1cccc(C(=O)NCCc2ccccc2)c1,1%,0.79µM*,12%,7.6µM*,11µM*,1.4µM*
CN1CCN(C(=O)/C=C/c2ccc(Cl)cc2)CC1,nt,6%,3%,-10%,nt,-6%
CCn1c(SCc2ccc(F)cc2Cl)nnc1-c1nonc1NC(C)=O,nt,nt,nt,-8%,nt,nt
CC(C)CCNS(=O)(=O)c1ccc(N2CCCCS2(=O)=O)cc1,nt,nt,nt,-7%,nt,nt
Cc1oc(-c2cc(F)ccc2F)nc1CN1CCN(c2ncnc3ccccc23)CC1,-2%,6%,-8%,27µM*,nt,0%
CCCc1nn(C)c(C(=O)Nc2cccc(C)c2)c1Cl,-1%,?,?,17µM*,19%,?
Cc1ccc(C(=O)Nc2ccc3c(c2)OCCO3)c(Cl)c1,nt,0.089µM*,?,0.43µM*,nt,0.089µM*
Cc1ccc(CSc2nc3ccc(NC(=O)COc4ccccc4)cc3s2)cc1,nt,nt,nt,2%,nt,nt
CCOc1ccccc1NS(=O)(=O)c1c(-c2ccc(C)cc2)csc1C(=O)OC,nt,nt,nt,7%,nt,nt
Cc1c(C(=O)Nc2ccncc2)oc2ccccc12,-13%,15%,?,19µM*,-24%,14%
COc1cccc(NC(=O)CNC(=O)Cn2c(C)cc3ccccc3c2=O)c1,nt,nt,nt,1%,7%,nt
C/C(=N\Nc1nccnc1Cl)c1ccc(O)c(C)c1,nt,?,?,11µM*,nt,?
Cc1cccc(OCCCC(=O)Nc2ccc(N(C)C)cc2)c1,-2%,?,?,8.5µM*,0%,?
Cc1ccc2nc(-c3ccc(NC(=O)c4ccc(N)cc4)c(S(=O)(=O)O)c3)sc2c1,0%[7.66 µM],nt,nt,nt,4µM*,nt
CN(C)/C=C/C(=O)c1cnc(-c2cccc(Cl)c2)s1,2%,3.2µM*,?,12µM*,14µM*,1.3µM*
COc1ccccc1-c1nc(COc2ccc(Cl)cc2Cl)no1,nt,3.5µM*,?,8.5µM*,nt,4µM*
Nc1nnc(SCC(=O)c2ccco2)s1,2%,-1%,1%,1%,-5%,4%
Nc1c(C(=O)Nc2ccccc2Cl)nnn1-c1ccc2c(c1)OCCO2,nt,0.79µM*,?,1.1µM*,nt,1.1µM*
O=S(=O)(Nc1cccc(-c2ccc(N3CCCCCC3)nn2)c1)c1ccc(C(F)(F)F)cc1,nt,23%,?,9.5µM*,nt,?
C(=N\Nc1ncnc2sc3c(c12)CCC3)/c1cccs1,6%,-7%,-6%,-20%,-47%,-1%
